# Experimental data from ChEMBL document CHEMBL4808148, “HDAC6 screening dataset using tau-based substrate in an enzymatic assay yields selective inhibitors and activators” (2021).
# In all, about 5,600 compounds went through this assay and about 390 (7%) showed an effect of 50% or more. Shown is part of a subset that was picked to be rich in strong results.
# Target: T1, Protein deacetylase HDAC6 (Homo sapiens) (UniProt Q9UBN7)
# T1 sequence (whole entry): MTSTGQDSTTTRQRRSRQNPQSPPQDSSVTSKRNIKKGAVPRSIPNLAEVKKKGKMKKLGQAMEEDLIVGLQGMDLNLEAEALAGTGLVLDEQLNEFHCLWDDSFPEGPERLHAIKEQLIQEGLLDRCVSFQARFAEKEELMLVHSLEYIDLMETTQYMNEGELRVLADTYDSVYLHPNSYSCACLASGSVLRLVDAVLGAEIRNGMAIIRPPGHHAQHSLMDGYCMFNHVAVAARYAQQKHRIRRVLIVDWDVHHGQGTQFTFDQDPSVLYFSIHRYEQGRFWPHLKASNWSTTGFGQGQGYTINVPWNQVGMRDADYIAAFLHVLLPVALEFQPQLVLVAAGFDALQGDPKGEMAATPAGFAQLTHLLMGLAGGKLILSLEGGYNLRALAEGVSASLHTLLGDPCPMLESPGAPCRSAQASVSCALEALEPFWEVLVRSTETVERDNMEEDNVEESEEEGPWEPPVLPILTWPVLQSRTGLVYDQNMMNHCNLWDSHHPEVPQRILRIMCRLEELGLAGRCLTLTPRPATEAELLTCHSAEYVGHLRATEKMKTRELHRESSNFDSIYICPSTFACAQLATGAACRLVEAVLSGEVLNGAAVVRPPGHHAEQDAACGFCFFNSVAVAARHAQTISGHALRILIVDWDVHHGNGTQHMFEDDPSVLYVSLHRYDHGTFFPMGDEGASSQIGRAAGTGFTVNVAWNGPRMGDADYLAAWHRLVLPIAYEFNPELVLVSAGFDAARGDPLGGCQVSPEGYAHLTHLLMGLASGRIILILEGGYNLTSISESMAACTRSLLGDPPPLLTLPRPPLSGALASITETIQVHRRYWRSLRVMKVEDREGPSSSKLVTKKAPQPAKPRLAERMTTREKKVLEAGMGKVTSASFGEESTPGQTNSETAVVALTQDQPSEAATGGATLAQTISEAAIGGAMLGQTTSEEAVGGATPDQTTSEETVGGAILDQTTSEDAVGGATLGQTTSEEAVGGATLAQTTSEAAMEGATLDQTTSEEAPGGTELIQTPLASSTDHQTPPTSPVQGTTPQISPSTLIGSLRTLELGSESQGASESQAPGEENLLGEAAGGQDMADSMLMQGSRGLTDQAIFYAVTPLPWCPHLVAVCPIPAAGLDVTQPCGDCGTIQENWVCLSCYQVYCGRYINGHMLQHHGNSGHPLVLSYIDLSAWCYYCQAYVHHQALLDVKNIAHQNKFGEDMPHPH
# Conditions: at 10 µM
row,SMILES,inhibition
1,Nc1cc(C(F)(F)F)c(-c2nc(N3CCOCC3)nc(N3CCOCC3)n2)cn1,-6.25%
2,CC[N+](CC)(CC)CCC(O)(c1ccccc1)C1CCCCC1 (stereo unspecified),43.5%
3,CCCCc1nn(-c2ccccc2C(F)(F)F)c(=O)n1Cc1ccc(-c2ccccc2S(=O)(=O)NC(=O)c2sccc2C)cc1,30.6%
4,COc1ccc(N(C)c2nc(C)nc3ccccc23)cc1,-1.78%
5,O=C(O)c1c2ccccc2cc2ccccc12,22.9%
6,C=CC1=C(C)c2cc3[nH]c(cc4nc(cc5[nH]c(cc1n2)c(C)c5CCC(=O)O)C(CCC(=O)O)=C4C)c(C)c3C=C,21.1%
7,O=C(O)C(=O)Cc1c[nH]c2ccccc12,20.3%
8,CC(C)(C)c1cc(C(=O)/C=C/c2ccc(C(=O)O)cc2)cc(C(C)(C)C)c1,35.2%
9,OCCNCCCOc1cccc(Cl)c1Cl,15.6%
10,O=C1[C@H]2CCCC[C@H]2C(=O)N1CCCCN1CCN(c2nsc3ccccc23)CC1,9.58%
11,CCCCCCCCCCCCCCC[C@@H](O)[C@@H](N)CO,26%
12,NC(C(=O)O)c1ccc(C(=O)O)c(C(=O)O)c1 (racemic),1.97%
13,COc1cc(C=O)c([N+](=O)[O-])cc1OC,11.8%
14,CNCCCOc1cc(F)c(-c2c(Cl)nc3ncnn3c2N[C@@H](C)C(F)(F)F)c(F)c1,9.44%
15,Cc1c(-c2ccc(O)cc2)n(Cc2ccc(OCCN3CCCCCC3)cc2)c2ccc(O)cc12,86.2%
16,Nc1c2c(nc3c1CCC3)CCCC2,13%
17,O=C(NO)c1ccc2[nH]c(=O)c(CCCc3ccccc3)nc2c1,99.2%
18,C=C(C)[C@@H]1CC[C@]2(C(=O)O)CC[C@]3(C)[C@H](CC[C@@H]4[C@@]5(C)CC[C@H](OC(=O)CC(C)(C)C(=O)O)C(C)(C)[C@@H]5CC[C@]43C)[C@@H]12,26.3%
19,COc1ccc2cc1Oc1cc3c(cc1OC)CC[N+](C)(C)[C@H]3Cc1ccc(cc1)Oc1c(OC)c(OC)cc3c1[C@@H](C2)[N+](C)(C)CC3,16.5%
20,O=c1[nH]c([C@@H]2CCCN2)nc2c1oc1ccc(Cl)cc12,-8.21%
21,NC(C(=O)O)c1cc(O)cc(O)c1 (stereo unspecified),9.39%
22,COC(=O)c1csc(C(=O)c2c[nH]c3ccccc23)n1,47.6%

row,SMILES,inhibition
1,CCCn1c(=O)c2nc(-c3ccccc3)[nH]c2n(CCC)c1=O,-5.2%
2,O=C(O)C[C@H](O)C[C@H](O)CCc1c(C2CC2)nc2ccccc2c1-c1ccc(F)cc1,26%
3,C[C@@H]1CN(CC(=O)Nc2ccc3c(c2)Cc2cccc(-c4cc(=O)cc(N5CCOCC5)o4)c2S3)C[C@H](C)O1,61%
4,Cc1cc(OCCN2CCOCC2)nn1-c1ccc2ccccc2c1,10.2%
5,Cc1cccc(C)c1NC(=O)CC12CCCN1CCC2,-8.45%
6,CC(C)c1ccc(-c2cc(=O)c3ccccc3o2)cc1,101%
7,CN(C)CCn1cc(S(=O)(=O)c2cccc(F)c2)c2cccnc21,14.3%
8,O=c1c(-c2ccccc2)c1-c1ccccc1,68.4%
9,OC[C@H]1O[C@@H](Oc2cc3c(O)cc(O)cc3[o+]c2-c2ccc(O)c(O)c2)[C@H](O)[C@@H](O)[C@@H]1O,27.8%
10,Cc1ccc(-c2csc3ncnc(SCCC(=O)O)c23)cc1,22.2%
11,COc1ncc2cc(C(=O)Nc3cc(C(=O)NCc4cccc(Cl)c4)ccc3Cl)c(=O)[nH]c2n1,4.52%
12,O=C(O)CN(CCN(CC(=O)O)CC(=O)O)CC(=O)O,-8.06%
13,OCc1cc(C(O)CNCCCCCCOCCCCc2ccccc2)ccc1O (stereo unspecified),-5.85%
14,CC(C(=O)O)c1ccc(C(=O)c2ccccc2)s1 (stereo unspecified),41.6%
15,COc1ccc2c(c1)-c1nn(CCCN(C)C)c3ccc([N+](=O)[O-])c(c13)N2,9.03%
16,Cn1cnnc1Sc1c([N+](=O)[O-])ncn1C,19.5%
17,COc1ccccc1C(=O)Nc1cccc(NC(=O)c2cccc(C)c2)c1,63.7%
18,CCN(CC)c1ccc(C(=C2C=CC(=[N+](CC)CC)C=C2)c2ccccc2)cc1,101%
19,O=C(O)C1CCCN(CCC=C(c2ccccc2)c2ccccc2)C1 (stereo unspecified),18.1%
20,COc1ccccc1N1CCN(CCCCN2C(=O)c3ccccc3C2=O)CC1,0.28%
21,CCCCCCCCCCCC(=O)N(CCO)CCO,14.4%
22,CC1(C)C(=O)N=C2C1=C(O)C(=O)c1ccccc12,24.8%

row,SMILES,inhibition
1,Cn1ccc2cc(NC(=O)Nc3cccnc3)ccc21,88.1%
2,O=C1C[C@@H](c2ccc(O)cc2)Oc2cc(O)ccc21,-5.99%
3,O=c1[nH]c(=O)n([C@H]2C[C@H](O)[C@@H](CO)O2)cc1F,12.7%
4,CCC(=O)NC[C@@H]1C[C@H]1c1cccc2c1CCO2,-8.79%
5,NS(=O)(=O)c1cc2c(cc1C(F)(F)F)NC(Cc1ccccc1)NS2(=O)=O (stereo unspecified),103%
6,CCCCCCCCCCCCCCCC(=O)NCCO,7.03%
7,N#CC(Cc1ccc(O)cc1)c1ccc(O)cc1 (stereo unspecified),21.2%
8,NC(=O)OC[C@@H]1[C@H](NC(=O)/C(=N\OCC(=O)O)c2csc(N)n2)C(=O)N1S(=O)(=O)O,1.5%
9,Cc1c(F)cccc1NC(=O)Nc1ccc(Cl)c(S(=O)(=O)[C@H]2CCCNC2)c1O,36.1%
10,COc1cc(CCc2cc(NC(=O)c3ccc(N4C[C@@H](C)N[C@@H](C)C4)cc3)n[nH]2)cc(OC)c1,2.96%
11,Fc1ccc(-c2c3cccc(C(F)(F)F)c3nn2Cc2ccc(F)cc2Cl)cc1,2.87%
12,CCCCOc1ccc(C(=O)CCN2CCCCC2)cc1,4.77%
13,O=c1c(-c2ccc(O)cc2)coc2cc(O)ccc12,101%
14,CC(C)(O)c1coc(S(=O)(=O)NC(=O)Nc2c3c(cc4c2CCC4)CCC3)c1,-9.36%
15,c1ccc2c(Cc3c[nH]c4ccccc34)c[nH]c2c1,71.8%
16,C(#Cc1nc2ncccc2nc1OCCN1CCCC1)c1ccccc1,30.5%
17,COc1ccc(-c2nc(N3CCOCC3)c3sc(CN(C)c4ncc(C(=O)NO)cn4)cc3n2)cn1,98%
18,CCOC(=O)c1cc(C#N)c(N2CCC(C(=O)NS(=O)(=O)Cc3ccccc3)CC2)nc1C,21.9%
19,Cc1ncc(-c2csc(N=C(N)N)n2)[nH]1,3.96%
20,CCCc1nc2c(C)cc(-c3nc4ccccc4n3C)cc2n1Cc1ccc(-c2ccccc2C(=O)O)cc1,65%
21,Nc1ccc(S(=O)(=O)O)cc1,9.02%
22,Nc1ccc(C(=O)Oc2ccccc2)c(O)c1,108%
